Screening results: PubChem BioAssay, National Center for Advancing Translational Sciences (NCATS)
L3MBTL1 block: L3MBTL1 (human) inhibition | Potency, µM (series often up to 57.1 µM), inactives show at the highest dose activity, negative = inhibition, hits mostly inhibitors | hit rate 0.66% among 230,000 | Q9Y468 | AlphaScreen L3MBTL1–H3K9me1 peptide binding | AID 485360; also: potency is read from the fitted curve at half-maximal effect; % is scaled to controls: 0 for no effect and ±100 for the full control effect; nearly all actives have a fitted effect of over 60% in size
Target sequence (Q9Y468 whole entry, looked up): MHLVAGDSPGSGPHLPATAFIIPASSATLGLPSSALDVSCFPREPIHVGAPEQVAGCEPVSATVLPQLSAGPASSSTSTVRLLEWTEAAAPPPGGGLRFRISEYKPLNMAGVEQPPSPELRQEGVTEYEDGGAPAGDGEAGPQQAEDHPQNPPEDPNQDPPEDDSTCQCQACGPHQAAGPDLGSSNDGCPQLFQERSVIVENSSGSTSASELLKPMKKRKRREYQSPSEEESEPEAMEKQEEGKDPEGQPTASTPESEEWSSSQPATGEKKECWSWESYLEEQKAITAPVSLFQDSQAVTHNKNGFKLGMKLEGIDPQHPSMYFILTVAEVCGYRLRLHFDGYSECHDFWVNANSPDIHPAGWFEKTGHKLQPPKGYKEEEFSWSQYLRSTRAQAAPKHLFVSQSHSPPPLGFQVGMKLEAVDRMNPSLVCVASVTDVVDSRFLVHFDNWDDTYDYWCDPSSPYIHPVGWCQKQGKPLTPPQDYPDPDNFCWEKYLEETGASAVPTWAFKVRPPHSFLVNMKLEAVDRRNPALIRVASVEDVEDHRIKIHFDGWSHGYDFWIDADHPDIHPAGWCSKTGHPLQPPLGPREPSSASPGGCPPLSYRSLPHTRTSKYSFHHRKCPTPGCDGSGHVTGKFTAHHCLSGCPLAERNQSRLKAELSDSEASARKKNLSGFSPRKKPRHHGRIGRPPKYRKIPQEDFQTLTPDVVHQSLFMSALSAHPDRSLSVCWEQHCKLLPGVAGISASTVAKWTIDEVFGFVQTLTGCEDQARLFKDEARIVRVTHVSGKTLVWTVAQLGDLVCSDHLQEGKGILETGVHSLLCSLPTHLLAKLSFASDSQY
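First, the protein-peptide complex forms for 30 min at room temperature (L3MBTL1 50 nM, biotinylated H3K9me1 peptide 75 nM). Next, compounds are pin-transferred and incubated 30 min. Finally, AlphaScreen beads are added and read after 30 min.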
JMJD2A Tudor inh: JMJD2A Tudor domain (human) inhibition; Potency, µM (top dose mostly 114 µM), inactives show at the top dose activity change, negative = inhibition, hits mostly inhibitors; AlphaScreen JMJD2A-Tudor / H3K4me3 peptide binding; O75164; AID 504339; hit rate 4.4% among 390,000; also: potency is read from the fitted curve at half-maximal effect; % is scaled to controls: 0 for no effect and ±100 for the full control effect; nearly all actives have a fitted effect of over 50% in size
BAZ2B inh: BAZ2B (human) inhibition; AlphaScreen BAZ2B-H3K14Ac peptide displacement; Potency, µM (doses to about 114 µM), for the others: top-dose activity change, negative = inhibition, actives largely listed as inhibitors; hit rate 4.4% among 360,000; AID 504333; also: potency is read from the fitted curve at half-maximal effect; % is scaled to controls: 0 for no effect and ±100 for the full control effect; nearly all actives have a fitted effect of over 60% in size
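AlphaScreen displacement of biotin-H3(5-23)K14Ac peptide (50 nM final) from BAZ2B (50 nM final) in PBS pH 7.4, 0.01% Tween-20; complex preformed 30 min RT, then compounds (top 110 uM) 30 min RT, beads 20 min dark.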
G9a block: blocks human histone lysine methyltransferase G9a; Q96KQ7; hit rate 8.8% among 350,000; G9a H3K9 monomethylation, AlphaScreen, 2 h; AID 504332; Potency, µM (titrated, usually from 102 µM), without a hit: at the highest dose activity, negative = inhibition, hits mostly inhibitors; also: potency is read from the fitted curve at half-maximal effect; % is scaled to controls: 0 for no effect and ±100 for the full control effect; nearly all actives have a fitted effect of over 75% in size
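G9a (20 nM) was preincubated 15 min with compound, then reacted 2 h at room temperature with 500 nM biotin-H3K9 peptide and 20 µM SAM. Monomethyl-H3K9 detected by AlphaScreen using anti-H3K9me1 antibody.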
HP1b binding inh: blocks HP1-beta chromodomain binding to methylated histone tails; AlphaScreen HP1-beta / biotin-H3K9me3 peptide binding; AID 540317; P83916; Potency, µM (top dose mostly 114 µM), for inactives: at the highest dose activity change, negative = inhibition, usual class: inhibitors; hit rate 0.56% among 390,000; also: potency is read from the fitted curve at half-maximal effect; nearly all actives have a fitted effect of over 70% in size
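AlphaScreen: HP1-beta (50 nM) preformed 30 min with biotin-H3(1-18)K9me3 peptide (50 nM) in PBS pH 7.4, 0.01% Tween-20. Compound added for 30 min at RT, then streptavidin donor/nickel chelate acceptor beads (10 ug/mL) for 30 min.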
PI5P4K alpha inh: PI5P4K alpha (human) kinase inhibition; P48426; PI5P4Kalpha enzyme, ADP-Glo luminescence, 60 min; active compounds read low; max response, %; hit rate 1.2% among 330,000; AID 652105; active = max response of -50% or lower; inconclusive = between -30% and -50%; inactive = -30% or higher; also: value at the top dose of about 77 µM; % is scaled to controls: 0 for no effect and ±100 for the full control effect
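ADP-Glo luminescence end-point after a 60 min room-temperature kinase reaction. PI5P4Kalpha and substrate in HEPES pH 7.4 buffer with EGTA, 0.1% CHAPS and 5% DMSO; ATP at 5 microM final.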
Numbers without * were called inactive; ? = inconclusive; nt = no result shown; ! = a repeat was not active; [ ] = another dose, or the depositor's remark. Hits are enriched below; roughly 11% of the tested compounds scored in any of these assays. Unless noted, calls follow the shape of the dose curve; as a rule, active = well fitted inhibition curve with a large enough effect; inconclusive = small, poorly fitted or top-dose-only effect; inactive = no such curve, though single readings can be large or run the other way.

SMILES | L3MBTL1 block | JMJD2A Tudor inh | BAZ2B inh | G9a block | HP1b binding inh | PI5P4K alpha inh
CC(C)CN(C(=O)CSc1nncn1-c1ccccc1)c1c(N)n(CC(C)C)c(=O)[nH]c1=O | nt | -6% | -1% | 18%[59 µM] | 34% | 1
Oc1ccccc1N=Nc1ccccc1O | nt | 32µM* | nt | 16µM* | -16% | -1
CCOC(=O)c1c(NC(=O)C(C)Sc2cn(CCNC(=O)c3ccc(OC)cc3)c3ccccc23)sc2c1CCC2 (stereo unspecified) | nt | -30% | ? | ? | -1% | nt
CCCCn1c(N)c(N(CC(C)C)C(=O)Cn2c(=O)cnc3ccccc32)c(=O)[nH]c1=O | 6% | 8% | -1% | 45µM* | 47% | 2
COc1ccc(C2C(C(C)=O)=C(O)C(=O)N2C)c(OC)c1 (stereo unspecified) | -4% | ? | -37% | 45µM* | 19% | 2
COc1cccc(CNCCCSc2nnnn2C)c1 | nt | -11% | -12% | -25%[59 µM] | 31% | nt
O=C(NCSc1ccnc(SCNC(=O)c2ccc(F)cc2)n1)c1ccc(F)cc1 | 8% | -29% | -30% | 2.8µM* | 20% | nt
Cc1ccc(C2CCN(C(=O)Nc3ccc(Cl)c(Cl)c3)C2)cc1 (stereo unspecified) | nt | 3% | 11% | 18%[59 µM] | 46% | nt
COc1cccc(CNC(=O)c2ccc3nc(N4CCCCC4)sc3c2)c1OC | nt | -17% | -13% | -4%[59 µM] | 10% | nt
O=C1c2cccnc2C(Nc2ccccc2)N1Cc1ccco1 (stereo unspecified) | nt | 32µM* | 56µM* | 25µM* | 11% | nt
Cc1ccc(NS(=O)(=O)c2ccc3c(c2)CCC(=O)N3)cc1F | nt | -26% | nt | nt | nt | nt
C#CCOCCOCCOCCNc1nc(N2CCN(C(=O)[C@H]([C@@H](C)CC)n3cc(CCC(=O)O)nn3)CC2)nc(N2CCN(C(=O)[C@H](CCCCN)n3cc(CC(C)O)nn3)CC2)n1 (stereo partly specified) | nt | ? | nt | nt | 31% | -70*
CCn1nc(C)cc1-c1nnc(Sc2ncc([N+](=O)[O-])s2)n1C | nt | ? | -12% | 6.3µM* | 19% | -8
Cn1c(SCC(=O)Nc2ccc(N3CCOCC3)cc2)nnc1-c1ccco1 | nt | -21% | -23% | 1% | -15% | 5
Cc1ccc(-n2ncc3c(NCCc4ccccc4)ncnc32)cc1 | nt | 4% | 13% | 12%[59 µM] | 43% | nt
CCCc1noc(-c2ccc(NCc3ccc(C)cc3)c([N+](=O)[O-])c2)n1 | nt | -9% | -1% | -34%[59 µM] | 31% | nt
C=CCN(CC=C)C(=S)NC(=O)c1ccc(OC)cc1 | -7% | -17% | ? | nt | -1% | 3
COc1ccccc1OCC(=O)N(Cc1ccc(Cl)cc1)CC1CCCO1 (stereo unspecified) | nt | -12% | 0% | 7%[59 µM] | 13% | nt
O=C(C1=C[C@@H]2[C@H]3C(=O)N(c4ccccc4)C(=O)[C@H]3[C@@H](C(=O)c3ccc(Cl)cc3)N2C=C1)c1ccccc1 | -14% | nt | ? | 11µM* | nt | nt
CCCn1c(N)c(N(CCOC)C(=O)c2ccc([N+](=O)[O-])cc2Cl)c(=O)[nH]c1=O | nt | -9% | 8% | 50µM* | 4% | 1
Cc1ccccc1N(C)S(=O)(=O)c1nnc(NC(=O)c2ccccc2F)s1 | nt | 45µM*! | 14µM*! | 4µM*! | 32% | -18
Cc1ccccc1-c1noc(-c2cc(C(C)C)[nH]n2)n1 | nt | 0% | 11% | 5%[59 µM] | 66% | nt
COc1ccc(N2CCN(C(=O)COC(=O)CCOc3cc(C)ccc3C)CC2)cc1 | -15% | -10% | -26% | 10µM* | -36% | 12
O=C(c1ccco1)N1CCN(Cc2cccc3ccccc23)CC1 | nt | 22µM* | 20µM* | 14µM* | 22µM* | 0
COc1ccc(C2C(=O)N(C3CCC(C)CC3)CC(=O)N2Cc2ccc(C)cc2)cc1OC (stereo unspecified) | nt | -13% | -14% | 6%[59 µM] | 19% | nt
CC(C)(C)Nc1cccccc1=O | -8% | -9%[11.4 µM] | -3% | 45µM* | 42% | 6
O=C(O)Cc1ccc(NC(=O)c2ccc3c(c2)C(=O)N(Cc2ccccc2)C3=O)cc1 | nt | nt | nt | nt | nt | 1
CCCN(CCC)C(=O)Cn1c(=O)n(-c2cccc(C)c2)c(=O)c2c1c1cc(OC)ccc1n2C | nt | 4% | 2% | 8%[59 µM] | 52% | nt
